# Laboratory results taken from PubChem BioAssay (NCI).
# The panel holds about 79,000 compounds, 15% with a hit somewhere; the sample as a whole holds those more often. Values without a mark were called inactive. Activity calls are given as the source filed them. No stated cut-off is given here; in the data, active means growth inhibition above about 70%; inactive means the rest.
# Columns and labels:
# [1] = NCI Yeast Anticancer Drug Screen. Data for the rad50 strain (AID 155);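 further: 0% = growth of vehicle-only cultures of the same strain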; conditions: S. cerevisiae rad50 strain growth inhibition; at 50.0 µM; active compounds read high
# How it was run: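 Growth of the mutant yeast was measured after compound exposure and referenced to vehicle-treated cultures.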
# [2] = NCI Yeast Anticancer Drug Screen. Data for the mec2-1 strain (AID 157); conditions: S. cerevisiae mec2-1 strain, at 50.0 µM, active compounds read high
# How it was run: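 Cells of the genetically defined mec2-1 yeast strain are incubated with test compound. Inhibition of growth is calculated against vehicle-treated controls.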
# [3] = NCI Yeast Anticancer Drug Screen. Data for the cln2 rad14 strain (AID 165);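 further: 0% = growth equal to vehicle treated cultures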; conditions: S. cerevisiae cln2 rad14 strain, at 50.0 µM, active compounds read high
# How it was run: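 The screen exposed genetically defined yeast (cln2 rad14) to test compounds and scored growth inhibition relative to vehicle-treated controls.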
# [4] = NCI Yeast Anticancer Drug Screen. Data for the bub3 strain (AID 167); conditions: S. cerevisiae bub3 mutant strain, at 50.0 µM, active compounds read high
# How it was run: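 Whole-cell yeast assay. The mutant strain was incubated with compounds, and growth inhibition was determined by comparison with vehicle-treated cells.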
# [5] = NCI Yeast Anticancer Drug Screen. Data for the mlh1 rad18 strain (AID 175); conditions: S. cerevisiae mlh1 rad18 strain growth inhibition; at 50.0 µM; active compounds read high
# How it was run: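 Compound-treated yeast growth, normalised to vehicle controls. Strain bears defined DNA repair mutations.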
# [6] = NCI Yeast Anticancer Drug Screen. Data for the sgs1 mgt1 strain (AID 161);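 further: 0% = growth of cultures given vehicle only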; conditions: S. cerevisiae sgs1 mgt1 strain, at 50.0 µM, active compounds read high
# How it was run: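 Genetically altered yeast, compound exposure, growth inhibition relative to vehicle.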
Structure (SMILES),growth inhibition [1],growth inhibition [2],growth inhibition [3],growth inhibition [4],growth inhibition [5],growth inhibition [6]
CCCCCCCCCNP(=O)(OCc1ccccc1)N(CCCl)CCCl (stereo not given),55.5%,37.2%,34.8%,-0.4%,26.4%,
CN=NNc1nc[nH]c1C(N)=O,23.9%,32.2%,,3.85%,40.5%,25.2%
O=NN1CCCCCCC1C(=O)O (stereo not given),1.3%,6.55%,-22.8%,9.15%,19.5%,
c1cc2n[se]nc2cc1-c1ccc2n[se]nc2c1,26.7%,-11.8%,-40.2%,-9.55%,-17.4%,
N/C(=N\NC(=O)c1ccc([N+](=O)[O-])cc1)N[N+](=O)[O-],-11.1%,-12.2%,28.8%,11.2%,1.75%,
C=C[C](=C)[Pb]([CH2]C)([CH2]C)[CH2]C,-7.3%,4.75%,13.7%,-10.6%,5.5%,
O=C(c1ccccc1)C1CN(C2CCCC2)C1c1ccccc1 (stereo not given),-10.2%,7.6%,-27.3%,10.4%,16.1%,
CC(C)C1NC(C(C)C)N2C(C(C)C)N12 (stereo not given),-0.05%,-17.2%,-24.5%,-2.25%,-1.5%,
CN(C(=O)CCl)c1ccccc1,15.3%,13.7%,11.2%,9.75%,26.9%,
O=NNc1ncc([N+](=O)[O-])cn1,-1.05%,5.35%,-23.4%,-5%,-8.4%,
FC(F)(F)[S-].FC(F)(F)[S-].[C-]#[O+].[C-]#[O+].[C-]#[O+].[C-]#[O+].[C-]#[O+].[C-]#[O+].[C-]#[O+].[C-]#[O+].[Mn].[Mn],99.3% (active),99.6% (active),99% (active),99% (active),99.3% (active),
CCOc1ccc(/C=C/c2cc(OC)c(OC)c(OC)c2)cc1,-27.9%,-21.7%,-10.3%,-8.6%,-34.2%,
CC(C)(Br)[N+](=O)[O-],9%,-3.55%,10.2%,10.8%,1.8%,
C=CCOCC1CO1 (stereo not given),9.1%,-5.1%,-8.6%,-1.7%,15.8%,
C=CCOCN1c2cc(OC)c([C@@]3(C(=O)OC)C[C@@H]4CN(CCc5c3[nH]c3ccccc53)C[C@](O)(CC)C4)cc2[C@@]23CCN4CC=C[C@@](CC)([C@@H](OC(C)=O)[C@](O)(C(=O)OC)[C@H]12)[C@H]43,-21.2%,-8.75%,0.2%,-0.05%,-16.4%,
C=Cn1nnc(N)n1,-4.9%,-0.45%,4.55%,17.1%,9.05%,
O=C(CC(=O)c1ccccc1)c1ccccc1.O=C(CC(=O)c1ccccc1)c1ccccc1.[Pd],20.5%,4.9%,,6.05%,19.8%,6.7%
Cn1c(=O)oc(=O)c2ccccc21,-0.45%,-15.3%,-3.1%,-27.4%,6.85%,
NCCN.O=C([O-])[O-].O=C([O-])[O-].[Co+3].[K+],1.5%,4.6%,13.2%,-8.9%,-5.55%,
CN(C)Cc1c[nH]c2ccc(F)cc12,-27%,-13.8%,5.65%,-11.8%,-16.9%,
O=C1OC(Br)c2ccccc21 (stereo not given),-11.4%,-27.7%,7%,-20.1%,-7.65%,
C[Si](C)(C)CN(N=O)C(N)=O,1.55%,3.4%,-25.2%,3.95%,9.45%,
NS(=O)(=O)CC1CC[CH-]CC1.[Cl-].[Cl-].[Cl-].[Cl-].[Cl-].[Sb+5].c1ccncc1,11.3%,-14.1%,-12.2%,-20.4%,18.1%,
NC(CSSCC(N)C(=O)c1ccccc1)C(=O)c1ccccc1 (stereo not given),23.9%,0.8%,6%,6.55%,4.35%,
